Reference: PubChem BioAssay AID1852 (Sanford-Burnham Center for Chemical Genomics, 2009)
Out of some 2,500 compounds screened, about 1,100 (44%) were called active. So high a share suggests a set chosen from earlier hits. Some of the results follow. A number with no mark means an inactive call.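 Rule for the calls: active = inhibition above 50% at 4 µM in the single-point screen; inactive = inhibition of 50% or less.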

Assay: TNF-a-driven NF-kB reporter inhibitors, primary screen, selectivity assay for NOD1/NOD2 signaling inhibitor project, cell-based, HEK293T NF-kB-Luc, luminescence (AID 1852)
Conditions: TNF-a induced, 14 h, at 4 µM, stronger effect = higher value

Structure (SMILES) | inhibition
CCOC(=O)c1cccc2c1-c1ccccc1/C2=N/O | 48.8%
COc1ccccc1-c1cc(C(F)(F)F)nc(S(C)(=O)=O)n1 | 68.8% (active)
COc1cccc(OCCn2cc(C=O)c3ccccc32)c1 | 42.4%
COc1cc(/C=C2/SC(=Nc3ccc(O)cc3)NC2=O)ccc1O | 89.8% (active)
Cc1ccc(NC(=O)COc2ccc(/C=C3/SC(=Nc4ccccc4)N(Cc4cccnc4)C3=O)cc2)cc1 | 14.5%
O=C(CN1CCCCCC1)Nc1ccc(Br)cn1 | -21.9%
O=C(Nc1ccc(Br)c2ccccc12)c1ccc2ccccc2c1O | 42.5%
COc1ccc(CCN2CC(C(=O)N(C)CC(=O)Nc3cccc(F)c3)CC2=O)cc1OC (centres undefined) | 21.5%
CC(/C=C1\SC(=O)N(CCCC(=O)O)C1=O)=C\c1ccccc1 | 79.5% (active)
N#CCCS(=O)(=O)c1nnnn1-c1ccccc1 | 75.5% (active)
CC(C)(C)NC(=S)N/N=C/c1cc(Br)c(O)c(Br)c1 | 34.5%
O=C(NC1CCCCC1)C(c1cccnc1)N(C(=O)CCl)c1cccc(Cl)c1 (centres undefined) | 75.7% (active)
CC(C)CC(=O)/C(=C\c1ccc(Cl)cc1Cl)n1cncn1 | 64.5% (active)
Oc1ccc(/C=N/Nc2nc(-c3ccccc3F)nc3ccccc23)c(O)c1 | 68.2% (active)
Cc1c([N+](=O)[O-])c2ccc(O)cc2n1-c1ccccc1 | 60.9% (active)
C/C(=N\NC(=O)c1ccc(Cl)c(Cl)c1)c1ccccn1 | 102% (active)
COc1ccc(C(NC(C)=O)c2ccc3cccnc3c2O)c(OC)c1 (centres undefined) | 99.8% (active)
CCOC(=O)c1sc(NC(=O)CSc2n[nH]c(-c3ccncc3)n2)c(C#N)c1C | 26.6%
CC(=O)Nc1ccc(S(=O)(=O)NCc2nc(-c3ccccc3C)no2)cc1 | -15.1%
C=C(C(=O)c1ccccc1)C(C(=C)C(=O)c1ccccc1)c1ccc(OC)cc1 | 62.5% (active)
COc1ccc(-c2n(CC(=O)OC3CC(C)CCC3C(C)C)c3ccccc3[n+]2C)cc1 (centres undefined) | 74.8% (active)
COc1ccc(NC(=S)N2CCN(C/C=C/c3ccccc3)CC2)c(OC)c1 | 57.8% (active)
Cc1nc2ccc(NC(=O)c3cc(S(=O)(=O)N(C)c4ccccc4)ccc3Cl)cc2s1 | 54.6% (active)
Oc1c(CN2CCN(c3ccc(F)cc3)CC2)cc(Cl)c2cccnc12 | 17.1%

Structure (SMILES) | inhibition
CCOC(=O)C1=C(Cc2ccc(Cl)cc2)C(=O)c2ccccc2C1=O | 7.7%
CCCCN(c1ccccc1)c1ncnc(N)c1[N+](=O)[O-] | 83.7% (active)
COc1ccc(-c2cc(=O)oc3c(C)c(O)ccc23)cc1 | 91.8% (active)
Fc1ccc(NC(=S)NNc2ncc(C(F)(F)F)cc2Cl)c(F)c1 | 49.4%
O=C(O)c1cccc(N/N=C/c2cccc3ccccc23)c1 | 54.1% (active)
Cc1ccc(NC(=O)C2CCCN(c3ncnc4c3nc3n4CCCCC3)C2)nc1 (centres undefined) | 92.6% (active)
CN(C)S(=O)(=O)c1ccc(C(=O)Nc2nc(-c3cc4ccccc4o3)cs2)cc1 | 36.3%
COc1ccc(S(=O)(=O)c2c(O)cc(C)c(NS(=O)(=O)c3ccccc3)c2C)cc1 | 46.9%
Cn1c(=O)c(C#N)c(-c2ccc(F)cc2)c2cc(C(=O)c3cc(Cl)cc(Cl)c3O)cnc21 | 95.8% (active)
COc1ccccc1OCC(=O)OC/C(O)=C(\C#N)c1nc2ccccc2[nH]1 | 98.2% (active)
CN(CC1CCCO1)S(=O)(=O)c1ccc(C(=O)Nc2nc3cc4c(cc3s2)OCO4)cc1 (centres undefined) | 69.7% (active)
CCc1ccc(S(=O)(=O)/N=C2\C=C(Nc3cccc(C(=O)O)c3)C(=O)c3ccccc32)cc1 | 107% (active)
N#C/C(=C\c1ccc(O)c([N+](=O)[O-])c1)c1nc2ccccc2s1 | 76.9% (active)
COCCCNC(=O)c1sc2ncnc(N3CCc4ccccc4C3)c2c1C | 44.9%
Nc1ccc(Oc2cccc(Oc3ccc(N)cc3)c2)cc1 | 54.8% (active)
Oc1c(CN2CCN(c3ccccn3)CC2)cc(Cl)c2cccnc12 | 20.4%
CCCCN1/C(=C/c2ccc3ccccc3[n+]2CC)Sc2ccccc21 | 45.1%
Cc1ccc(NS(=O)(=O)c2cc([N+](=O)[O-])ccc2NNC(=S)Nc2cc(C)ccc2C)c(C)c1 | 77.3% (active)
C/C(Cl)=C/Cn1c(SC(C)C)nc2c1c(=O)[nH]c(=O)n2C | -13.9%
COc1ccc(-n2nc(C#N)c(Cl)cc2=O)cc1 | 59.1% (active)
COc1cc(C(=O)N/N=C(\c2ccccc2)c2ccccn2)cc(OC)c1OC | 64% (active)
O=C(CCl)N(Cc1cc(=O)[nH]c2ccccc12)c1ccccc1 | 99.9% (active)
COc1ccc(CCNC(=O)c2ccc3c(c2)N(Cc2ccccc2)CCS3)cc1OC | -41.1%
CC(C)c1ccc(/C=C(\c2nc3ccccc3[nH]2)S(=O)(=O)c2ccccc2)cc1 | 107% (active)

Structure (SMILES) | inhibition
Cc1ccc(-c2n[nH]c(=O)c3ccccc23)cc1S(=O)(=O)Nc1ccccc1 | 14.6%
COc1cc(/C=N/NC(=O)c2ccc(-c3ccccc3)cc2)cc(OC)c1OC | 63.8% (active)
CCc1nc(N2CCN(C(=O)CCl)CC2)c2c3c(sc2n1)CC(C)CC3 (centres undefined) | 35.2%
C=CCn1c(C)c(/C=C/c2cc[n+](C)cc2)c2ccccc21 | 12%
O=C(CCl)Nc1c(C(=O)Nc2ccc3c(c2)OCCO3)oc2ccccc12 | -69.2%
c1ccc(CCc2nn3c(-c4ccncc4)nnc3s2)cc1 | 82.6% (active)
CC1CCc2c(sc(NC(=O)/C=C/c3cccs3)c2C(=O)O)C1 (centres undefined) | 31.1%
CCOc1cc(/C=C2\CN(C)C/C(=C\c3ccc(O)c(OCC)c3)C2=O)ccc1O | 65.5% (active)
CCn1nc(NS(=O)(=O)c2ccc([N+](=O)[O-])cc2)c2cc3cccc(C)c3nc21 | 19.3%
O=C(CCl)NC(Cc1ccccc1)c1ccccc1 (centres undefined) | 21.3%
O=S(=O)(Nc1nc2ccccc2[nH]1)c1ccc(Cl)cc1 | -4.8%
CCC(C)[C@@H](NC(=O)OC(C)(C)C)c1nnc(S(=O)(=O)Cc2cccc(C)c2)o1 (some centres undefined) | 45.7%
CCCCCCCCCn1ccc(=N)cc1 | 76.4% (active)
O=c1cc(-c2ccccc2)nc2cc(-c3ccc(Br)cc3)[nH]n12 | 38.7%
COc1cc(Br)cc(/C=C/c2ccc3cccc(O)c3n2)c1O | 0.4%
CN(c1ccccc1)S(=O)(=O)c1cccc(NC(=O)c2cc(=O)c3ccccc3o2)c1 | 63.9% (active)
O=C(Nc1cccc(Br)c1)c1ccc(Cl)c(S(=O)(=O)N2CCOCC2)c1 | 45.4%
COc1ccc(Nc2nc(N)nc(CCl)n2)cc1 | 23.2%
CC(=O)NC(c1cccs1)c1cc([N+](=O)[O-])c2cccnc2c1O (centres undefined) | 105% (active)
N=C1SCC(=O)N1c1ncc(Cc2ccccc2Cl)s1 | 97.5% (active)
O=C(NCc1cc(Br)cc(Br)c1OC(=O)c1ccccc1[N+](=O)[O-])c1ccccc1 | -35.5%
Cc1ccc(NC(=O)c2cc3c(s2)CCCC3)cc1S(=O)(=O)Nc1ccccc1Cl | 69.1% (active)
O=c1nc(/C=C/c2ccccc2C(F)(F)F)cc(C(F)(F)F)[nH]1 | -14.4%
O=C(O)CSc1ncnc2sc3c(c12)CCCC3 | 31.1%

Structure (SMILES) | inhibition
COc1cc(C(=O)Nc2ccc(-c3nc4cc(C)ccc4o3)c(O)c2)cc(OC)c1OC | 13.8%
Cc1cc(C)nc(OC(C(=O)O)C(OCCc2ccccc2)(c2ccc(F)cc2)c2ccc(F)cc2)n1 (centres undefined) | -13.2%
O=C(CNc1cccc2ccccc12)N/N=C/c1ccc([N+](=O)[O-])o1 | 34%
CCc1cccc(CC)c1NC(=O)CN1CCc2cc(OC)c(OC)cc2C1 | 23.9%
CC[C@@H](C)[C@H](NC(=O)OC(C)(C)C)c1nnc(S(=O)(=O)Cc2cc(C)ccc2C)o1 | 38.2%
COc1ccc(-n2cc(C#N)c(=O)[nH]c2=O)cc1 | 47.1%
Cc1ccc(N(C(=O)CCl)C(C(=O)NC2CCCCC2)c2cccnc2)cc1C (centres undefined) | 79.9% (active)
CC(=O)c1c(C)[nH]c(C(=O)OCC(=O)Nc2sc3c(c2C#N)CCCC3)c1C | 58.6% (active)
COc1ccc(-c2csc3ncnc(N4CCN(c5ccccc5[N+](=O)[O-])CC4)c23)cc1 | -57.1%
CCCn1c(NC(=O)c2ccc(Cl)c(S(=O)(=O)N3CCCC3)c2)nc2ccccc21 | 24.9%
COCCN(CCOC)S(=O)(=O)c1ccc(C(=O)Nc2nc(C)c(C(C)=O)s2)cc1 | -3.7%
Clc1ccc(-c2csc3ncnc(NCCN4CCOCC4)c23)cc1 | 60.1% (active)
Cn1nccc1C(=O)NC1CCCc2c1cnn2-c1ccc(F)cc1F (centres undefined) | 39.9%
Cc1csc2ncnc(N3CCN(C(=O)Nc4ccc(OC(F)(F)F)cc4)CC3)c12 | 102% (active)
O=C(CN1CCN(c2cccc(Cl)c2)CC1)Nc1ccc(S(=O)(=O)N2CCOCC2)cc1 | 23.3%
O=S(=O)(c1ccc(Cl)cc1)c1snnc1-c1ccccc1 | 44.1%
COc1ccc(N(Cc2cc3cc(OC)ccc3[nH]c2=O)S(=O)(=O)c2ccc(NC(C)=O)cc2)cc1 | 16.3%
COc1ccc(NC(=O)Cn2nnc(-c3ccccc3NS(=O)(=O)c3ccc(OC)cc3)n2)cc1 | 70.7% (active)
Nc1nn2c(-c3ccccc3)cc(=O)[nH]c2c1N=Nc1ccc(Br)cc1 | 78.7% (active)
CC(=O)n1cc(N(C(=O)CCl)c2ccccc2)c2ccccc21 | 95.3% (active)
Cc1ccccc1C(=O)N1CCN(c2ccccn2)CC1 | 48.2%
O=C1N/C(=N\N=C\c2ccccn2)SC1Cc1cccc(SC(F)F)c1 (centres undefined) | 109% (active)
